PubChem BioAssay AID540350 (National Center for Advancing Translational Sciences (NCATS), 2011)
The other results are listed elsewhere or left out. Results filed as inconclusive are left out. Calls of active or inactive are those of the source. Calls follow the shape of the dose curve; as a rule, active = well fitted inhibition curve with a large enough effect; inconclusive = small, poorly fitted or top-dose-only effect; inactive = no such curve, though single readings can be large or run the other way.

biological target: 4'-phosphopantetheinyl transferase Sfp (Bacillus subtilis (strain 168)) (UniProt P39135); test: qHTS Assay for Inhibitos of Bacillus subtilis Sfp phosphopantetheinyl transferase (PPTase): Chemistry Optimization Followup; conditions: purified Sfp PPTase enzyme activity
Text: The covalent attachment of a phosphopantetheinyl (4'-PP) arm to a variety of synthases and other proteins is a key posttranslational protein modification. The 4'-PP is installed on the proteins post-translationally from coenzyme A (CoA) on a conserved serine residue by action of phosphopantetheinyl transferase (PPTase) enzymes. Phosphopantetheinylation is essential for synthase activity, and removal of the PPTase gene precludes natural product synthesis in microorganisms, or in the case of fatty acid biosynthesis, renders the organism unviable. PPTase enzymes belong to a distinct structural superfamily. Within bacteria, these enzymes are grouped into two classes based upon primary structure, the AcpS-Type and Sfp-Type PPTases.
Sfp-type PPTases, corresponding to an activator of surfactin production in Bacillus subtilis, are responsible for modifying type I polyketide and nonribosomal peptide synthases of prokaryotes. Sfp-type PPTases are responsible for the activation of a variety of pathogen-associated virulence factors. Among these compounds are toxins such as mycolactone from Mycobacterium ulcerans, siderophores such as vibriobactin from Vibrio cholerae or mycobactin from Mycobacterium tuberculosis, as well as the mycolic acids which form the waxy cell wall of Mycobacteria. The biosyntheses of these natural products are considered attractive targets for drug design.
In search of small molecule Sfp-PPTase inhibitors, a fluorescence quenching assay was developed for detection of Bacillus subtilis Sfp-PPTase enzymatic activity in a miniaturized high-throughput format. The consensus ybbr acceptor peptide […] was N-terminally labeled with Black Hole Quencher-2 (BHQ-2) and used in combination with rhodamine-labeled coenzyme A as a co-substrate.
Inhibition of Sfp-PPTase was detected by recording the fluorescence intensity change over a 30-minute reaction period at a 525 nm excitation and 598 nm emission. Reagents were supplied by Michael Burkart and Timothy Foley, University of California at San Diego.
NIH Chemical Genomics Center [NCGC]
NIH Molecular Libraries Probe Centers Network [MLPCN]
Assay Submitter (PI): Michael Burkart, University of California, San Diego
3 uL of Sfp-PPTase enzyme (final concentration 15 nM) and 1 uL of substrate mixture (final concentration for rhodamine-CoA and BHQ-2-YbbR 5 uM and 12.5 uM, respectively) dispensed in columns 1, 2, 5 - 48. Columns 1 and 2 used to generate neutral control (uninhibited reaction)
Three uL of reagents, consisting of buffer (in columns 3 and 4 as negative control) and Sfp-PPTase (in columns 1, 2, 5 - 48) were dispensed into 1,536-well Greiner black solid bottom plate. Compounds (23 nL) were transferred via Kalypsys pintool equipped with 1,536-pin array. The plate was incubated for 15 min at room temperature, followed by the addition of 1 uL substrate to start the reaction. The plate was then centrifuged at 1000 rpm for 15 seconds, and the fluorescence intensity recorded on a ViewLux High-throughput CCD imager (Perkin-Elmer) using standard BODIPY optics (525 nm excitation and 598 nm emission). The plate was then incubated for 30 minutes, and a second read on the ViewLux was performed. The fluorescence intensity difference over the 30-minute period was used to calculate the respective reaction rate for each well.

Potency, active:
Cc1cc(C)nc(NC(=S)N2CCN(c3ccc4nonc4c3)CC2)c1 7440 nM
Cc1cc(C)nc(NC(=S)N2CCN(c3cccc(C(F)(F)F)c3)CC2)c1 1670 nM
COc1ccnc(NC(=S)N2CCN(c3ncc(C(F)(F)F)cc3Cl)CC2)c1 2640 nM
Cc1cc(C)nc(NC(=S)N2CCN(c3ccc(Cl)cc3C(F)(F)F)CC2)c1 2960 nM
Cc1cc(C)nc(NC(=S)N2CCN(c3cccc(C#N)c3)CC2)c1 5910 nM
Cc1cc(C)nc(NC(=S)N2CCN(c3ccc(Cl)cc3F)CC2)c1 1870 nM
Cc1ccc(N2CCN(C(=S)Nc3cc(C)ccn3)CC2)cc1 6630 nM
